The values that follow come from PubChem BioAssay (NCATS).

Records with an inconclusive call do not appear. The source made the active and inactive calls. Calls follow the shape of the dose curve; as a rule, active = well fitted inhibition curve with a large enough effect; inconclusive = small, poorly fitted or top-dose-only effect; inactive = flat fitted curve, though single readings scatter.
Potency is read from the fitted curve at half-maximal effect.

The subject of the first experiment is CP201. The experiment can be described thus: qHTS profiling for inhibitors of Plasmodium falciparum proliferation (AID 504749). Also: nearly all actives have a fitted effect of over 60% in size.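 As to activity, negative = inhibition: 0% = DMSO vehicle and full inhibition = artemisinin control.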 The conditions noted are these: P. falciparum in erythrocytes, SYBR Green DNA, 72 h; series mostly up to 28.7 µM; activity, negative = inhibition: at the top concentration. The essentials:
(§1)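 Each compound contacts P. falciparum-infected red blood cells for 72 h at 37 C; lysis buffer (Tris, EDTA, saponin, Triton X, SYBR Green I) is added and fluorescence measured next morning; values normalized to controls.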
On the technique in general: Quantitative high-throughput screening tests each substance at several concentrations.
For `COC1C(OC(=O)/C=C/C=C/C=C/C=C/C(=O)O)CCC2(CO2)C1C1(C)OC1CC=C(C)C` (centres undefined), the Potency was 7.57 µM (active).

For the compound `CCCOc1ccc2nc(NC(=O)OC)sc2c1`, the “activity, negative = inhibition” value was 3.04% (inactive).

Take `C=CCNC1=C2C[C@@H](C)C[C@H](OC)[C@H](O)[C@@H](C)/C=C(\C)[C@H](OC(N)=O)[C@@H](OC)/C=C\C=C(/C)C(=O)NC(=CC1=O)C2=O`: the Potency is 6.75 µM (active).

The test system of another experiment is CP203. The description is as above. The conditions noted are these: P. falciparum in erythrocytes, SYBR Green DNA, 72 h; series mostly up to 28.7 µM; activity, negative = inhibition: at the top concentration. The essentials:
as §1
For the compound `COC1C(OC(=O)/C=C/C=C/C=C/C=C/C(=O)O)CCC2(CO2)C1C1(C)OC1CC=C(C)C` (centres undefined), the Potency was 2.69 µM (active).

For the compound `CCCOc1ccc2nc(NC(=O)OC)sc2c1`, the “activity, negative = inhibition” value is -0.0611% (inactive).

As for `C=CCNC1=C2C[C@@H](C)C[C@H](OC)[C@H](O)[C@@H](C)/C=C(\C)[C@H](OC(N)=O)[C@@H](OC)/C=C\C=C(/C)C(=O)NC(=CC1=O)C2=O`, the Potency was 3.79 µM (active).

Another experiment deals with CP211. The experiment is described as above. The conditions noted are these: P. falciparum in erythrocytes, SYBR Green DNA, 72 h; series mostly up to 28.7 µM; activity, negative = inhibition: at the top concentration. The essentials: as §1
As to `COC1C(OC(=O)/C=C/C=C/C=C/C=C/C(=O)O)CCC2(CO2)C1C1(C)OC1CC=C(C)C` (centres undefined), the Potency is 0.0379 µM (active).

Consider `CCCOc1ccc2nc(NC(=O)OC)sc2c1`, for which the “activity, negative = inhibition” value is -16.6% (inactive).

As to `C=CCNC1=C2C[C@@H](C)C[C@H](OC)[C@H](O)[C@@H](C)/C=C(\C)[C@H](OC(N)=O)[C@@H](OC)/C=C\C=C(/C)C(=O)NC(=CC1=O)C2=O`, the Potency is 3.79 µM (active).
